# Data from PubChem BioAssay (NCATS).
# Inconclusive results are not listed. A call without a number means that no potency is given here. Values without a mark were called inactive. Active and inactive are the calls of the source. Calls come from the whole dose curve; as a rule, active = well fitted curve in the direction sought with a large enough effect; inconclusive = small, poorly fitted or top-dose-only effect, or another doubt; inactive = no such curve, though single readings can be large; an effect the other way counts as inactive or inconclusive.
# Experiments:
# [1] = molecular target: Cellular tumor antigen p53 (Homo sapiens) (UniProt P04637); assay: Primary qHTS for small molecule compounds that upregulate eGFP-tagged delta133p53alpha (in N-terminal) cells. (AID 2060322); conditions: NCI-H358 eGFP-delta133p53alpha fluorescence, 24 h; activation: hits give high values; note: nearly all actives have a fitted effect of over 75% in size; note: potency is the fitted concentration of half-maximal effect; for activation: series mostly up to about 56 µM
# Sequence of Cellular tumor antigen p53 (Homo sapiens) (P04637 whole entry, looked up): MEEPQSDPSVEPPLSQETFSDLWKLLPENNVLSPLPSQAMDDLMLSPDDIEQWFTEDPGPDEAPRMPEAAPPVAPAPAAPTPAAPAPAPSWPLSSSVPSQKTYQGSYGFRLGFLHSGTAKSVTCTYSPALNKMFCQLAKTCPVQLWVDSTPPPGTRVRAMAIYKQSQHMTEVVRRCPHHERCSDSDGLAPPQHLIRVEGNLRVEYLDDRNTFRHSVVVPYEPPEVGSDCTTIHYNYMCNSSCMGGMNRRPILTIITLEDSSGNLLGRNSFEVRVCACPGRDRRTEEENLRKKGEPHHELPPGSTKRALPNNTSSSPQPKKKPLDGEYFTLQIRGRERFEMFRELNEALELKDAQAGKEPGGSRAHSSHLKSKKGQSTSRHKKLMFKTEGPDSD
# In short: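 NCI-H358 cells pre-induced 24 h with 10 ng/ml doxycycline to express N-terminal eGFP-delta133p53alpha, then dosed 24 h at 37C without doxycycline; fixed, Hoechst-stained, GFP intensity by laser scanning cytometry, normalized to DMSO (0%) and 57.5 uM 5-azacytidine (100%).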
# [2] = molecular target: Aldehyde dehydrogenase, mitochondrial (Homo sapiens) (UniProt P05091); assay: qHTS for Inhibitors of the Aldehyde Dehydrogenase Family (ALDH2) Primary screen (AID 2061308); note: nearly all actives have a fitted effect of over 55% in size
# [3] = molecular target: Retinaldehyde dehydrogenase 3 (Homo sapiens) (UniProt P47895); assay: qHTS for Inhibitors of the Aldehyde Dehydrogenase Family (ALDH1A3) Primary screen (AID 2061315)
Structure (SMILES),Potency [1],Potency [2],Potency [3],activation [1]
COC(=O)C1(C)c2[nH]c3ccccc3c2CCN1C(=O)CCl (stereo not drawn),30.1 µM (active),inactive,inactive,–
C=C1CCC(OC(C)=O)C2(C)CC3(O)OC(=O)C(C)=C3CC12 (stereo not drawn),–,inactive,inactive,-2.29%
C/C=C/C=C/C(=O)N1CC[C@]23c4ccccc4N[C@H]4N(C)c5cccc6c5[C@@]42CCN([C@H]6C2OC2(C)C)[C@H]13 (stereo partly drawn),–,inactive,inactive,15.3%
Cc1[nH]c2ccccc2c1CCNC(=O)c1ccccc1F,–,inactive,inactive,-0.477%
COC(=O)C12CCC(C)C(C)C1C1=CCC3C4(C)CCC(OC(C)=O)C(C)(C)C4CCC3(C)C1(C)CC2 (stereo not drawn),–,inactive,inactive,-12.2%
N#Cc1cc(-c2ccnc(Nc3ccc(N4CCOCC4)cc3)n2)ccc1OC1CCOCC1,–,inactive,inactive,-18.8%
CCC(C)C1NC(=O)C2C(C)CCN2C(=O)C(CC(O)CO)OC(=O)CCNC(=O)C(C)N(C)C(=O)C(C(C)C)N(C)C1=O (stereo not drawn),–,inactive,inactive,-6.11%
C1=Cc2ccccc2C(=C2CCN(CCCCc3nn[nH]n3)CC2)c2ccccc21,–,inactive,inactive,-3%
C[C@@H]1CCC2C(C)(C)[C@H](O)CC[C@]2(C)[C@@]12Cc1c(O)cc3c(c1O2)CNC3=O (stereo partly drawn),–,inactive,inactive,-20.6%
CC(=O)OCC(=O)Nc1cc(C#N)cc(NC(=O)COC(C)=O)c1Cl,–,inactive,inactive,2.33%
COc1ccccc1-c1ccc(-c2cn(C(=O)N3CCCCC3Cc3ccccc3)nn2)cc1 (stereo not drawn),–,inactive,inactive,-5%
